# Source: PubChem BioAssay (Tox21)
# Inconclusive results are not listed. Where a call stands in place of a potency, no number is given. The source made the active and inactive calls. The call rests on the fitted dose curve; in most records, active means well fitted inhibition curve with a large enough effect in the repeat runs; inconclusive means weak or mixed curves; inactive means no such curve, though single readings can be large or run the other way. Positions of bridges follow the written chain, without caps; N, C: chain ends. Non-standard residues stand in square brackets, D forms with d. Residues, ends and D or L forms follow the SMILES beside them. hArg = N=C(N)NCCCC[C@H](N)C(=O)O; Mpa = O=C(O)CCS
# Biological target: Cytochrome P450 2D6 (Homo sapiens) (UniProt P10635)
# Sequence (P10635 whole entry, looked up): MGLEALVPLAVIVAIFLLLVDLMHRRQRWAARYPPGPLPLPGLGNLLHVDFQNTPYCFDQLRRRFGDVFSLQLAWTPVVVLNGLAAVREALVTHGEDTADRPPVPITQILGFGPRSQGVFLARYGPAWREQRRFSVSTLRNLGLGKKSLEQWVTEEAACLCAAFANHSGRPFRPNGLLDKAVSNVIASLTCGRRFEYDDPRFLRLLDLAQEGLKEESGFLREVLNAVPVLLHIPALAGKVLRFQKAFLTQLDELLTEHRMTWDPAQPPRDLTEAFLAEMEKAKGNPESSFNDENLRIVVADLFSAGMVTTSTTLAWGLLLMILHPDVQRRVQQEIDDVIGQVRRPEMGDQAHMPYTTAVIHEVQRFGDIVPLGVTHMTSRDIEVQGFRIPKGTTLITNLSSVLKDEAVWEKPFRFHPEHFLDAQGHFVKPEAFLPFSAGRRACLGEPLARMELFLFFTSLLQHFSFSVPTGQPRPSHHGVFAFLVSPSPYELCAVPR
# Experiment: Cytochrome P450 Family 2 Subfamily D Member 6 (CYP2D6) small molecule antagonists: luciferase reporter qHTS assay (AID 1671196); further: nearly all actives have a fitted effect of over 50% in size
# Conditions: P450-Glo CYP2D6 enzyme assay, luciferin luminescence, 1 h; series mostly up to 115 µM
# Description: U.S. Tox21 Program National Center for Advancing Translational Sciences [NCATS] U.S. Environmental Protection Agency [EPA] National Institutes of Environmental Health Sciences [NIEHS] National Toxicology Program [NTP] U.S. Food and Drug Administration [FDA] Tox21 Assay Overview: Cytochrome P450 (CYP) enzymes are membrane-bound hemeproteins that play a key role in metabolism of drugs and xenobiotics. Evaluation of the effect of chemicals on CYP isozymes is useful to minimize the adverse drug reactions and toxicities in drug development process. Tox21 chemicals were tested for their effect on CYP enzyme activities by using P450-Glo (TM) screening systems (Promega Corporation, Madison, WI). These systems provide a luminescent method containing proluciferin substrates and are converted to luciferin products by CYP isozymes. The luciferin products formed are detected with a luciferin detection reagent, and the amount of light produced is proportional to CYP activity. P450-Glo (TM) CYP2D6 screening system (Catalog. No. V9890) was used to detect the compounds that interfere in CYP2D6 activity.
# Tox21 Assay Protocol Summary: Two ul of enzyme-substrate mix was dispensed into medium binding white/solid 1536-well plates (Greiner Bio-One North America Inc., Monroe, NC) using a BioRaptr Flying Reagent Dispenser (FRD, Beckman Coulter, Brea, CA). […] The assay plates were incubated at room temperature for 10 min. Then 2 ul of NADPH regeneration solution was added to each well of the assay plates using an FRD and incubated at room temperature for 1 h. The reaction was stopped by adding 4 ul of detection reagent using an FRD and after 20 min incubation at room temperature the luminescence signal was measured using a ViewLux plate reader (Perkin Elmer, Shelton, CT). Data were expressed as relative luminescence units.
# Potency means the concentration at half of the fitted maximal effect.
Compound,Potency,"activity change, negative = inhibition"
COc1c2occc2c(OC)c2c(=O)cc(C)oc12,12.3 µM (active),
CCCCCCCCCCCCCCC(=O)NC(CO)CCCCCCCCCCCCCC (stereo not given),inactive,
CCC[C@@H]1C[C@@H](C(=O)N[C@@H]([C@H]2O[C@H](SC)[C@H](O)[C@@H](O)[C@H]2O)[C@@H](C)O)N(C)C1,inactive,
CCN1CCCC1CN (stereo not given),inactive,
OC1(c2ccc(Cl)cc2)CCNCC1,5.49 µM (active),
COC(=O)c1cc(Cl)cc(Cl)c1,inactive,
COC(=O)/C=C\C(=O)O,inactive,
CC(=O)OC1CCCCC1C(C)(C)C (stereo not given),inactive,
CC(=O)O[Si](C)(OC(C)=O)OC(C)=O,inactive,
CCCCCCCCCCCCCCCCCCOCCO,,-7.3% [at 23.6 µM] (inactive)
CCC(=O)c1c(O)cc(O)cc1O,27.5 µM (active),
CCC(C)OC(C)CC (stereo not given),inactive,
CC(C)Cn1cnc2c1c(=O)n(C)c(=O)n2C,inactive,
CCCC(=O)OC/C=C(\C)CCC=C(C)C,inactive,
CC1(C)CC(OC(=O)CCCCCCCCC(=O)OC2CC(C)(C)NC(C)(C)C2)CC(C)(C)N1,,-17.8% [at 23.6 µM] (inactive)
[O]=[Mo](=[O])=[O],,-4.35% [at 23.6 µM] (inactive)
Cc1ccccc1C(N)=O,56.3 µM (active),
c1ccc2cnccc2c1,35.6 µM (active),
O/N=C/C=N/O,39.9 µM (active),
C=CC(=O)CCCCC,inactive,

Compound,Potency,"activity change, negative = inhibition"
C=CCSSCCC,56.2 µM (active),
C[C@H]1[C@@H](c2ccccc2)NC(=O)N1C,inactive,
CN(C)C(C)(C)CO,inactive,
NC(=O)[C@@H]1CSSCCC(=O)N[C@@H](CCCCN=C(N)N)C(=O)NCC(=O)N[C@@H](CC(=O)O)C(=O)N[C@@H](Cc2c[nH]c3ccccc23)C(=O)N2CCC[C@H]2C(=O)N1 ([Mpa][hArg]GDWPC-NH2; disulfide 1-7),inactive,
CC(=O)OC(C)=O,inactive,
O=C1OCCO1,inactive,
CCCCCCCCCOC(=O)CCCCC(=O)OCCCCCCC,inactive,
ONc1ccccc1,inactive,
Nc1nnnn1-c1ccccc1,inactive,
CC(=O)O[C@H]1C[C@@H]2CC[C@@]1(C)C2(C)C,inactive,
CO[C@@]1(NC(=O)Cc2cccs2)C(=O)N2C(C(=O)O)=C(COC(N)=O)CS[C@@H]21,inactive,
CCC(C)C(C)=O (stereo not given),34.8 µM (active),
CC(=O)O[C@@H]1CC2CCC1(C)C2(C)C (stereo not given in full),inactive,
NCc1ccc(S(N)(=O)=O)cc1,inactive,
CC(=O)CCc1ccc(OC(C)=O)cc1,inactive,
O=C=NCC1CCCC(CN=C=O)C1 (stereo not given),31.7 µM (active),
O=[N+]([O-])c1c(Cl)cc(Cl)cc1Cl,inactive,
CCO,inactive,
CC(C)CCOC(=O)c1ccccc1,inactive,
CC12CCC(C1)C(C)(C)C2O (stereo not given),inactive,
